Structures are written as SMILES. Among all 52,000 compounds or so, about 1,700 (3.3%) were called active. Rule as the data show it: active = survival mostly below about 52% (no sharp cut-off); inactive = mostly above about 56%. The sample as a whole holds a higher share of actives than the screen did.

For this experiment, the system named is Wild type. The experiment in a line: growth inhibition of S. aureus wild type versus tarO mutant, primary screen, teichoic acid synthesis inhibitors, RN4220, OD600 (AID 463173). Conditions: S. aureus RN4220 wild type/DeltatarO growth, OD600, 18 h, active compounds read low, screened at 18.75 µg/mL (by protocol).
`O=C(CC1N=C2c3ccccc3N=C(SCc3ccccc3F)N2C1=O)NCc1cccs1` (stereo not drawn): the survival was 75% (inactive).

With `Cc1ccc(N(Cc2cccs2)C(=O)c2ccccc2[N+](=O)[O-])cc1`, the survival was 82% (inactive).

For `CCOC(=O)c1c(C)n(-c2ccccc2)c2ccc(OC(=O)c3ccccc3)cc12`, the survival was 0% (active).

With `CC(C)(C)c1ccc(Cn2c(=N)n(CC(O)c3ccco3)c3ccccc32)cc1` (stereo not drawn), the survival was 53% (active).

As for `CCOc1cccc(C2c3c(-c4cc(C)ccc4O)n[nH]c3C(=O)N2Cc2ccco2)c1` (stereo not drawn), the survival was 27% (inactive).

As for `COc1ccc(OCC(=O)NC2CC(=O)N(c3cccc(OC)c3)C2)cc1` (stereo not drawn), the survival is -3% (active).

Consider `CC(=O)c1ccc(NC(=O)CCn2nc(C)c(S(=O)(=O)N3CCC(C)CC3)c2C)cc1`, for which the survival was -6% (active).

Consider `N#C/C(=C/C=C/c1ccco1)c1nc2ccccc2[nH]1`, for which the survival was 113% (inactive).

For `CCn1cc2nc(SCc3cccc(C(F)(F)F)c3)n(Cc3ccc(OC)cc3)c(=O)c2n1`, the survival is 71% (inactive).

Take `CCn1c2c(c(=O)n3ncc(C(=O)Nc4ccc(F)c(Cl)c4)c13)CN(Cc1ccc(OC)cc1)CC2`: the survival was -1% (active).

For the compound `Cc1cccc(CS(=O)(=O)CC2Nc3ccc(C(=O)NCc4ccccc4)cc3NC2=O)c1` (stereo not drawn), the survival is 71% (inactive).

Take `Cc1ccc(NC(=O)Cc2c(C(=O)O)c(C)cn2C)cc1Cl`: the survival is 87% (inactive).

In the case of `O=C(CCn1c(=O)c2sccc2n(Cc2ccc(F)cc2Cl)c1=O)NCc1ccc2c(c1)OCO2`, the survival was 92% (inactive).

As to `CCCCNc1nc2c(S(=O)(=O)c3ccc(Cl)cc3)nnn2c2ccsc12`, the survival was 89% (inactive).

As to `Cc1oc2ncnc(N3CCCCC3)c2c1C(=O)NCC1CCN(Cc2cccc(F)c2)CC1`, the survival is -6% (active).

As for `CC1=C(c2ccc(Cl)cc2)S(=O)(=O)N=C1N1CCC(C(=O)NCCc2ccco2)CC1`, the survival was 55% (inactive).

For `Cc1cccc(OCC(=O)N2CCC(c3nc4ccccc4o3)CC2)c1C`, the survival was 72% (inactive).

Turning to `Cc1cccc(Cn2c(SCc3ccc(C(=O)NCc4cccs4)cc3)nc3ccncc32)c1`, the survival was 84% (inactive).

Take `CCn1c2c(c(=O)n3ncc(C(=O)Nc4cc(Cl)ccc4OC)c13)CN(Cc1ccc(OC)cc1)CC2`: the survival was 72% (inactive).

With `COc1cccc(NC(=O)C2CCC(CNS(=O)(=O)c3ccc4c(c3)CC(C)N4C(C)=O)CC2)c1` (stereo not drawn), the survival is 95% (inactive).

`CCOC(=O)c1cnc2ccc(OCC)cc2c1Nc1ccc(OCc2ccccc2Cl)cc1`: the survival was 5% (active).

Turning to `O=C(O)CC(C(=O)O)c1cn(Cc2ccccc2)c2ccccc12` (stereo not drawn), the survival is 105% (inactive).

As for `COc1cc(C)ccc1OCCSc1nc(-c2cccc(C)c2)nc2cc(=O)[nH]n12`, the survival is 88% (inactive).

`COc1ccc(Nc2oc(/C=C/c3cc(OC)c(OC)c(OC)c3)nc2C#N)cc1`: the survival is 78% (inactive).

Take `Nc1nonc1-c1nc2ccccc2n1Cc1cccc(Cl)c1`: the survival was 87% (inactive).

On to `O=C(Nc1cccc(C(F)(F)F)c1)Nc1ccc2snnc2c1`, for which the survival is 29% (active).

For `COc1ccc(NC(=O)c2cc3c(-c4ccccc4F)nn(C)c3s2)c(OC)c1`, the survival is 38% (inactive).

Regarding `CCc1ccc2nc(N(Cc3cccnc3)C(=O)c3cccs3)sc2c1`, the survival is 127% (inactive).

For `Cn1c(=O)oc2cc(S(=O)(=O)N3CCCC(C(=O)NCCc4ccc(Cl)cc4)C3)ccc21` (stereo not drawn), the survival is 90% (inactive).

For the compound `COC(=O)c1ccc(Cn2c(SCC(=O)Nc3ccc(F)cc3)nc3ccccc32)cc1`, the survival is 55% (inactive).

For the compound `CCCCN1C(C(=O)c2ccccc2)=C(OC(=O)CC)c2ccccc2S1(=O)=O`, the survival was 0% (active).

As to `CCc1nn(CC(=O)NCCc2ccc(OC)c(OC)c2)c(=O)c2cc3occc3n12`, the survival was 147% (inactive).

On to `COc1ccc(-c2c3c(=O)n(C)c(=O)n(C)c3c3c(C)nc4ccccc4n23)cc1`, for which the survival is 74% (inactive).

As for `COc1cc(CN(CC2CCCO2)C(=O)c2ccc(F)cc2)cc(OC)c1OC` (stereo not drawn), the survival was 86% (inactive).

As to `Cc1cccc(C(=O)Nc2ccccc2OCc2cc(=O)n3c(C)csc3n2)c1`, the survival is 90% (inactive).

With `O=C(NCc1ccccc1Cl)c1ccc2oc(=O)n(Cc3ccccc3)c2c1`, the survival was 81% (inactive).

As for `Cc1ccc2[nH]c(=O)c3cc(C(=O)N(C)c4ccc(Br)cc4)sc3c2c1`, the survival was 81% (inactive).

Take `Cc1ccc(Cn2c(CCNC(=O)c3cccc(C)c3)nc3ccccc32)cc1`: the survival was 68% (inactive).

For `Cc1cccc(Cn2c(COc3ccccc3)nc3ccccc32)c1`, the survival was -11% (active).

As for `CCOc1ccc(CCNC(=O)c2cn(-c3cccc(OC)c3)c(=O)c3ccccc23)cc1`, the survival is 87% (inactive).

For `CCCn1c(=O)n(-c2ccccc2)c(=O)c2sc3ccccc3c21`, the survival is 93% (inactive).

Consider `Cc1c(C(=O)OCc2ccccc2)[nH]c2c1C(=O)CC(c1ccc(Cl)cc1)C2` (stereo not drawn), for which the survival is 99% (inactive).

Consider `O=C(Nc1ccccc1C(F)(F)F)c1cc(-c2ccc3c(c2)OCCO3)on1`, for which the survival is 113% (inactive).

For `COc1cccc(CN2C(=O)c3ccccc3Sc3ccc(C(=O)OCc4ccco4)cc32)c1`, the survival is 72% (inactive).

On to `Cc1ccccc1CCNC(=O)C1CCN(c2nc3ccccc3nc2C(F)(F)F)CC1`, for which the survival was 68% (inactive).

As to `COc1ccc(-c2cc(C(=O)Nc3c(C)n(C)n(-c4ccccc4)c3=O)no2)cc1`, the survival is 73% (inactive).

With `CC(C)(C)OC(=O)N1CCC(c2c(C(=O)NCCN3CCOCC3)cnn2-c2ccc(F)cc2F)CC1`, the survival was -3% (active).

Consider `CC1CCN(c2ccc(NC(=O)c3cccc(Cl)c3)cc2C(=O)O)CC1`, for which the survival was 76% (inactive).

With `Cc1ccc2[nH]cc(C(c3ccccc3)c3ccc(Cl)s3)c2c1` (stereo not drawn), the survival is 18% (inactive).

As for `COc1ccc(C2C(=O)N(C3CCC(C)CC3)CC(=O)N2CCC2=CCCCC2)cc1OC` (stereo not drawn), the survival was -3% (active).

As for `CCOC(=O)c1ccc(NC(=O)CSc2nc(C)c(Cc3ccccc3)c(=O)[nH]2)cc1`, the survival was 80% (inactive).

As to `COc1ccccc1NC(=O)C1=C(C)Nc2c(C(=O)Nc3ccc(C)cc3)cnn2C1c1cccc(OC)c1OC` (stereo not drawn), the survival was 14% (active).

Consider `CC1=C(C(=O)Nc2ccccc2)C(c2cccn2C)n2ncnc2N1` (stereo not drawn), for which the survival is 76% (inactive).

On to `Cc1ccc(OCC(=O)Nc2cccc(-c3nc4ccccc4s3)c2)cc1`, for which the survival is 55% (inactive).

For `CCOc1ccc(-c2cnc(NCc3ccc(OC)cc3OC)n2C)cc1`, the survival is 68% (inactive).

Consider `CCOc1ccccc1C(=O)Nc1cccc2ccc(C)nc12`, for which the survival was 49% (inactive).

Consider `CCCCn1c(C2CC(=O)N(c3ccc(OCC)cc3)C2)nc2ccccc21` (stereo not drawn), for which the survival is 84% (inactive).

In the case of `CCCOc1ccc(C2C(=O)N(C3CCCCC3)CC(=O)N2C2CCCCC2)cc1OC` (stereo not drawn), the survival was 77% (inactive).

Take `COc1ccc(CCNC(=O)CSc2nc3ccccc3nc2Cc2ccc(C)cc2)cc1OC`: the survival was 52% (inactive).

In the case of `Fc1ccc(C(NCCc2ccccc2)c2nnc(-c3ccccc3Cl)o2)cc1` (stereo not drawn), the survival was 94% (inactive).

For `Cc1cc(C)cc(NS(=O)(=O)c2ccc3[nH]cc(C(=O)NCc4ccccc4Cl)c(=O)c3c2)c1`, the survival was 111% (inactive).

With `Cc1c(Cl)cccc1NC(=O)C(=O)NCCc1csc2nc(-c3ccccc3F)nn12`, the survival was 1% (active).

Regarding `O=C(CSc1nc2c(c(=O)[nH]1)CCC2)Nc1cc(C(F)(F)F)ccc1Cl`, the survival is 85% (inactive).

Turning to `CC(=O)N1N=C(c2ccccc2)CC1c1ccccc1` (stereo not drawn), the survival is 104% (inactive).

Consider `COc1cccc(OCc2nc3ccccc3n2Cc2ccccc2)c1`, for which the survival is 86% (inactive).

For the compound `CSc1ncc(C(=O)NCc2cccc(F)c2)c(-c2ccccc2)n1`, the survival was 82% (inactive).

For the compound `Cc1ccccc1-c1nnc(CN2CCN(c3cc(Cl)ccc3C)CC2)o1`, the survival is 86% (inactive).

As for `Cc1cc2ncn(CCCCOc3ccccc3)c2cc1C`, the survival was 20% (active).

Turning to `O=C(c1cc(-c2cccc(Cl)c2)on1)N1CCN(c2ccccc2)CC1`, the survival is 4% (active).

On to `Cc1csc2nc(COC(=O)c3cccc(NC(=O)c4cccc(Cl)c4)c3)cc(=O)n12`, for which the survival is -1% (active).

For the compound `CCOc1ccc(NC(=O)Cn2c(=O)oc3cc(S(=O)(=O)NC4CCCC4)ccc32)cc1`, the survival is 81% (inactive).

Consider `Oc1ccccc1-c1nc(/C=C/c2ccccc2)nn1-c1ccccc1`, for which the survival was 2% (active).

As to `CCCn1c2ccccc2c2cnn(CC(=O)NCCCN3CCCCC3)c(=O)c21`, the survival is 78% (inactive).

For the compound `COc1cccc2cc(-c3nc(Nc4cccc(C)c4C)sc3C)c(=O)oc12`, the survival is 65% (inactive).

On to `CC(O)c1nc2ccccc2n1Cc1ccccc1` (stereo not drawn), for which the survival was 100% (inactive).

In the case of `O=C(c1ccc2c(c1)N(Cc1ccc(Cl)cc1)C(=O)c1ccccc1S2=O)N1CCOCC1` (stereo not drawn), the survival is 83% (inactive).

In the case of `Cc1cc(-n2c(C)nc3ccccc3c2=O)ccc1NC(=O)c1ccc([N+](=O)[O-])cc1`, the survival was 82% (inactive).

For the compound `S=c1nc[nH]c2c1[nH]c1ccccc12`, the survival is 98% (inactive).

Take `Cc1ccc(Nc2c(-c3ccc(O)cc3)nc3cccc(C)n23)cc1`: the survival was 91% (inactive).

`CCc1ccc(OC(C)C(=O)Nc2c(C(=O)c3ccccc3)oc3ccccc23)cc1` (stereo not drawn): the survival was 13% (active).

`Cc1ccc(C)c(Nc2ncnc3c2cnn3-c2ccc(F)cc2)c1`: the survival was -3% (active).

For `Cc1ccccc1CNC(=O)c1cc2cc(S(=O)(=O)N3CCCCC3)ccc2n1C`, the survival is 66% (inactive).

With `O=C(NC1CC(=O)N(c2ccc(F)cc2)C1)c1ccc(S(=O)(=O)N2CCCCC2)cc1` (stereo not drawn), the survival was 83% (inactive).

As for `CCOc1ccc(N(CC)C(=O)c2cc3c(s2)-c2ccccc2OC3)cc1`, the survival was 88% (inactive).

As for `CCS(=O)(=O)c1nc(S(=O)(=O)c2ccc(C)cc2)c(NC(C)c2ccccc2)s1` (stereo not drawn), the survival was 136% (inactive).

Take `Cc1ccc(CN2c3ccccc3-c3nc(SCC(=O)NCCc4ccccc4)ncc3S2(=O)=O)cc1`: the survival is 14% (active).

With `O=C(CCCCCn1c(=O)[nH]c2ccccc2c1=O)NCCc1ccccc1`, the survival is 92% (inactive).

As for `CC(=O)Nc1c(C)nn(-c2ccccc2)c1N1CCC(C(=O)NCc2cccc(Cl)c2)CC1`, the survival is 71% (inactive).

Turning to `Cc1ccc2nc(COc3ccccc3NC(=O)c3ccc(F)cc3)cc(=O)n2c1`, the survival is -3% (active).

Consider `COc1ccccc1NC(=O)CN(c1ccc(C(C)C)cc1)S(=O)(=O)c1c(C)noc1C`, for which the survival is 88% (inactive).

Regarding `CCn1cc(S(=O)(=O)c2cc(C)cc(C)c2)c(=O)c2cc(F)c(N3CCCC3)cc21`, the survival was 129% (inactive).

Consider `COc1ccc(CNC(=O)CN2C(=O)CCn3nc(-c4cn(C)c5ccccc45)cc32)cc1`, for which the survival is 80% (inactive).

As for `COc1ccc(OCc2nc(-c3ccc(OC)c(OC)c3)no2)cc1`, the survival is 70% (inactive).

For the compound `CCOC(=O)c1c(-c2ccccc2)oc2ccc(NS(=O)(=O)c3ccc(OC)cc3)cc12`, the survival is 66% (inactive).

In the case of `CC1CCCCN1c1nc(-c2ccc(C(C)(C)C)cc2)nc2ccccc12` (stereo not drawn), the survival was 1% (active).

As for `Cc1ccc(OCCCn2c(C3CC(=O)N(c4cccc(Cl)c4)C3)nc3ccccc32)c(C)c1` (stereo not drawn), the survival was 90% (inactive).

Turning to `CCOC(=O)c1nnn(-c2nn3nnnc3c3ccccc23)c1C`, the survival was 101% (inactive).

In the case of `Cc1cc(C)cc(OCC(=O)Nc2ccc(S(=O)(=O)Nc3onc(C)c3C)cc2)c1`, the survival was 73% (inactive).

(Values after PubChem BioAssay AID463173 (ICCB-Longwood Screening Facility, Harvard Medical School, 2010).)
